Growth data for eight compounds are collected here from PubChem BioAssay (NCI).

Compounds without any hit were thinned out: in the full panel of roughly 83,000, 20% have a hit.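 Negative percent growth values reflect cell death: -40 means 40% of the cells present at the start died, and -100 means all died.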 A number with no mark means an inactive call. Calls of active or inactive are those of the source. Rule for the calls: active = growth percent below 10; inactive = the rest.

Holding throughout (assay): NCI-60 one-dose screen, 48 h (100 = growth as untreated, 0 = no growth, -100 = all killed)
Conditions in all cases: 10 µM unless noted

The subject of assay [1] is NCI-H23 lung.
The subject of assay [2] is NCI-H226 lung.
For assay [3], the system named is NCI-H322M lung.
The subject of assay [4] is HOP-62 NSCLC.
Assay [5] relates to NCI-H460 lung.
Assay [6] deals with NCI-H522 lung.
For assay [7], the system named is A549/ATCC NSCLC.
Assay [8] has as its system 786-0 renal.
Assay [9] relates to COLO 205 colon.
The subject of assay [10] is DU-145 prostate.
Assay [11] deals with K-562 leukemia.
The test system of assay [12] is MALME-3M melanoma.
Assay [13] deals with MDA-MB-231 breast.
Assay [14] has as its system RXF 393 renal.
For assay [15], the system named is SF-268 CNS.
For assay [16], the system named is SF-295 CNS.
Assay [17] relates to SF-539 CNS.
The test system of assay [18] is UACC-257 melanoma.
Assay [19] relates to M14 melanoma.

`Cc1c(C(=O)CCl)c(=O)n(-c2ccccc2)n1C`: the growth is 72.7% in assay [1]; 104% in assay [2]; 101% in assay [3]; 105% in assay [4]; 81.2% in [5]; -34.4% (active) in [6]. The growth in assay [7] was 83.5%; in [8] it was 88.6%; in assay [9] it was 48.7%; in [10], 42.4%; in assay [11], 53%; in assay [12], 48.1%. In addition, the growth is 97.7% in [13]; 38.7% in assay [14]; 84.5% in [15]; 87.3% in assay [16]; 71.7% in assay [17]; 52.1% in [18]. For the same compound, in assay [19], the growth was 52.3%.

For `O=C1C=CN2C(=O)CC=CC2[C@@H]1O` (some centres not stated), the growth was 103% in [1]; 113% in assay [2]; 116% in assay [3]; 112% in assay [4]; 121% in assay [5]; 113% in assay [6]. In addition, the growth in assay [7] is 108%; in assay [8] it was 110%; in assay [9], 123%; in assay [10] it was 118%; in [11] it was 109%; in assay [12] it was 133%. The growth in [13] is 122%; in [14] it was 118%; in assay [15] it was 111%; in [16] it was 116%; in assay [17], 104%; in assay [18], 108%. Also, the growth in assay [19] was 104%.

With `CCCCCCCCN=C(NCCCCCCCC)SCc1cccc2ccccc12`, the growth in [1] is -81.2% (active); in assay [2] it was -84.2% (active); in assay [3], -1.49% (active); in assay [4] it was -97.7% (active); in assay [5], -89.1% (active); in [6], -83.3% (active). The growth is -75.8% (active) in assay [7]; -88.1% (active) in assay [8]; -99.7% (active) in assay [9]; -74.3% (active) in assay [10]; -13.4% (active) in [11]; -44.3% (active) in assay [12]. Further, the growth in assay [13] is -92.6% (active); in assay [14] it was -78.6% (active); in assay [15] it was -90.8% (active); in assay [16] it was -85.1% (active); in [17], -87.1% (active); in assay [18], -77.7% (active). The growth in [19] is -86.6% (active).

Turning to `CCN(CC)c1ccc(/C=N/NC(=O)C[N+](C)(C)C)cc1`, the growth is 99.4% in assay [1]; 98.9% in assay [2]; 115% in [3]; 99.2% in assay [4]; 110% in assay [5]; 100% in assay [6]. In addition, the growth in assay [7] is 100%; in assay [8] it was 101%; in assay [9], 111%; in [10], 113%; in assay [11] it was 54.3%; in assay [12] it was 92.6%. Also, the growth in [13] is 119%; in [14], 112%; in assay [15], 110%; in assay [16] it was 109%; in assay [17], 110%; in assay [18], 104%. Besides, in [19], the growth was 110%.

As for `CCCC(CCC)(C(N)=O)C(=O)O`, the growth in [1] was 105%; in [2] it was 98.5%; in assay [3], 111%; in assay [4], 98.6%; in assay [5], 115%; in assay [6], 97.2%. Also, the growth in [7] was 97.8%; in assay [8], 113%; in assay [9], 106%; in assay [10], 108%; in assay [11], 120%; in [12], 111%. Besides, the growth in assay [13] is 116%; in [14], 124%; in assay [15] it was 102%; in assay [16] it was 107%; in assay [17], 120%; in [18], 102%. Besides, the growth in assay [19] is 108%.

Take `Nc1c(C(=O)Nc2cccc(Cl)c2)sc2nc3c(cc12)C(=O)CCC3`: the growth was 38% in assay [1]; 57.9% in assay [2]; 71.8% in assay [3]; 47% in [4]; 10.3% in assay [5]; 14.6% in assay [6]. Also, the growth in assay [7] is 28.2%; in assay [8], 47.7%; in assay [9], 10.2%; in [10], 11.6%; in assay [11], 22.8%; in assay [12], 49.7%. The growth is 43.9% in assay [13]; 25.9% in [14]; 63.1% in assay [15]; -20.2% (active) in assay [16]; 27.3% in assay [17]; 68.9% in assay [18]. Also, the growth in [19] was 26.9%.

As for `CCN(CC)CCNC(=O)C(F)(F)C(F)(F)C(F)(F)F`, the growth is 114% in [1]; 93.7% in assay [2]; 114% in [3]; 95.6% in assay [4]; 111% in [5]; 110% in assay [6]. The growth is 104% in [7]; 87.2% in [8]; 102% in assay [9]; 115% in [10]; 109% in assay [11]; 124% in assay [12]. In addition, the growth in [13] is 104%; in [14], 98%; in [15], 103%; in assay [16], 101%; in [17], 90.7%; in assay [18] it was 111%. In addition, in assay [19], the growth was 97.7%.

With `C=CCOc1ccc2c(C)cc(=O)oc2c1`, the growth is 102% in assay [1]; 109% in [2]; 126% in assay [3]; 112% in assay [4]; 99.6% in assay [5]; 93.3% in assay [6]. Also, the growth was 89.6% in assay [7]; 109% in assay [8]; 138% in [9]; 109% in assay [10]; 99.4% in assay [11]; 132% in [12]. Besides, the growth in assay [13] is 128%; in assay [14], 134%; in [15] it was 109%; in assay [16], 99.8%; in assay [17], 103%; in [18], 105%. Besides, the growth in assay [19] was 122%.
